According to PubChem BioAssay AID1159580 (chemical genetic matrix, 2015):
Several values for one entry are separate records, joined by “and”; a condition that tells them apart may be missing. Equal entries are not always repeated. Hit rate of the full screen: of about 5,500 compounds, about 2,000 (36%) were called active. Not shown: some 18% with an inconclusive outcome. No stated cut-off is given here; in the data, active means normalized growth mostly below about 0.91 (no sharp cut-off); inconclusive means no clear call, values can overlap the other calls; inactive means mostly above about 0.92. This is one part of the list.

Test: chemical genetic growth profiling, strain panel (AID 1159580);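 further: tested at 20 µM; growth read once vehicle control cultures reached saturation at 30 °C; 1 = growth at the plate median or of vehicle wells; lower values mean less growth of the strain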
Details: S. cerevisiae deletion strains, growth OD

Measured: normalized growth

CC1(C)S[C@@H]2[C@H](NC(=O)[C@H](N)c3ccccc3)C(=O)N2[C@H]1C(=O)O
inactive: locus YAL021C, strain ccr4, active compounds read low 0.98 | locus YAL026C, strain drs2, active compounds read low 0.971 | locus YAL030W, strain snc1, active compounds read low 0.987 | locus YBL061C, strain skt5, active compounds read low 0.973 | locus YBR009C, strain hhf1, active compounds read low 1 | locus YBR021W, strain FUR4, active compounds read low 1.01 | locus YBR023C, strain chs3, active compounds read low 0.967 | locus YBR171W, strain sec66, active compounds read low 0.977 | locus YBR229C, strain ROT2, active compounds read low 1.01 | locus YBR231C, strain swc5, active compounds read low 0.999 | locus YBR279W, strain paf1, active compounds read low 0.954 | locus YCL011C, strain gbp2, active compounds read low 0.95 | locus YCL016C, strain dcc1, active compounds read low 0.942 | locus YCL029C, strain bik1, active compounds read low 0.998 | locus YCL061C, strain MRC1, active compounds read low 0.973 | locus YCL069W, strain vba3, active compounds read low 0.98 | locus YCR088W, strain abp1, active compounds read low 0.975 | locus YDL005C, strain med2, active compounds read low 0.979 | locus YDL035C, strain GPR1, active compounds read low 1.02 | locus YDL040C, strain nat1, active compounds read low 0.971 | locus YDL074C, strain BRE1, active compounds read low 1.01 | locus YDL101C, strain DUN1, active compounds read low 1.01 | locus YDL134C, strain PPH21, active compounds read low 1.01 | locus YDL185W, strain tfp1, active compounds read low 1 | locus YDL192W, strain arf1, active compounds read low 1.03 | locus YDR001C, strain nth1, active compounds read low 0.971 | locus YDR069C, strain doa4, active compounds read low 0.965 | locus YDR101C, strain arx1, active compounds read low 1.01 | locus YDR137W, strain rgp1, active compounds read low 0.945 | locus YDR150W, strain NUM1, active compounds read low 1.02 | locus YDR159W, strain sac3, active compounds read low 0.981 | locus YDR162C, strain NBP2, active compounds read low 1.03 | locus YDR195W, strain ref2 0.961 | locus YDR297W, strain sur2, active compounds read low 0.976 | locus YDR318W, strain mcm21, active compounds read low 1.01 | locus YDR334W, strain swr1, active compounds read low 0.961 | locus YDR335W, strain msn5, active compounds read low 0.948 | locus YDR388W, active compounds read low 1 | locus YDR392W, strain spt3, active compounds read low 0.888 | locus YDR502C, strain sam2, active compounds read low 1.01 | locus YEL003W, strain gim4, active compounds read low 0.98 | locus YEL037C, strain rad23, active compounds read low 0.979 | locus YEL061C, strain CIN8 (second series), active compounds read low 0.97 | locus YEL061C, strain CIN8, active compounds read low 1.01 | locus YER015W, strain faa2, active compounds read low 0.961 | locus YER016W, strain bim1, active compounds read low 0.955 | locus YER110C, active compounds read low 0.991 | locus YER111C, strain swi4, active compounds read low 0.96 | locus YER155C, strain BEM2 (second series), active compounds read low 1.03 | locus YER155C, strain BEM2, active compounds read low 1 | locus YER167W, strain BCK2, active compounds read low 1.01 | locus YFR010W, strain ubp6, active compounds read low 0.996 | locus YGL078C, strain dbp3, active compounds read low 0.999 | locus YGL086W, strain mad1, active compounds read low 1 | locus YGL167C, strain pmr1, active compounds read low 0.987 | locus YGL173C, strain kem1, active compounds read low 0.984 | locus YGL227W, strain vid30, active compounds read low 0.974 | locus YGL240W, strain doc1, active compounds read low 0.991 | locus YGL248W, strain PDE1, active compounds read low 1.02 | locus YGL253W, strain hxk2, active compounds read low 0.944 | locus YGR135W, strain pre9, active compounds read low 1.01 | locus YGR229C, strain SMI1, active compounds read low 1.03 | locus YGR252W, strain gcn5, active compounds read low 1.03 | locus YHR013C, strain ard1, active compounds read low 0.938 | locus YHR027C, strain rpn1, active compounds read low 0.97 | locus YHR030C, strain SLT2, active compounds read low 1.01 and 1.03 | locus YHR079C, strain IRE1 (second series), active compounds read low 1 | locus YHR079C, strain IRE1, active compounds read low 1.03 | locus YHR094C, strain hxt1, active compounds read low 0.994 | locus YHR129C, strain ARP1, active compounds read low 1.01 | locus YHR142W, strain chs7, active compounds read low 0.924 | locus YHR200W, strain rpn10, active compounds read low 1 | locus YIL066C, strain RNR3, active compounds read low 1.03 | locus YIL073C, strain SPO22, active compounds read low 1.04 | locus YIL125W, strain kgd1, active compounds read low 1 | locus YIR030C, strain dcg1, active compounds read low 1.01 | locus YJL092W, strain hpr5, active compounds read low 0.973 | locus YJL095W, strain BCK1 (second series), active compounds read low 0.989 | locus YJL095W, strain BCK1, active compounds read low 1.01 and 1.04 | locus YJL115W, strain asf1, active compounds read low 0.94 | locus YJL129C, strain trk1, active compounds read low 0.913 | locus YJL134W, strain LCB3, active compounds read low 1.01 | locus YJL154C, strain vps35, active compounds read low 0.97 | locus YJL164C, strain tpk1, active compounds read low 0.977 | locus YJL166W, strain qcr8, active compounds read low 0.998 | locus YJL168C, strain set2, active compounds read low 1 | locus YJL187C, strain SWE1 (second series), active compounds read low 1 | locus YJL187C, strain SWE1, active compounds read low 0.988
